This is a sample that favours compounds with a hit; in the whole collection about 3.6% have one here.
TRHR ag = agonists of human TRH receptor; P34981; AID 493084; TRHR cells, calcium flux fluo-8, FDSS agonist mode; hit rate 0.18% among 360,000; activation, % at 2 µM
Target sequence (P34981 whole entry, looked up): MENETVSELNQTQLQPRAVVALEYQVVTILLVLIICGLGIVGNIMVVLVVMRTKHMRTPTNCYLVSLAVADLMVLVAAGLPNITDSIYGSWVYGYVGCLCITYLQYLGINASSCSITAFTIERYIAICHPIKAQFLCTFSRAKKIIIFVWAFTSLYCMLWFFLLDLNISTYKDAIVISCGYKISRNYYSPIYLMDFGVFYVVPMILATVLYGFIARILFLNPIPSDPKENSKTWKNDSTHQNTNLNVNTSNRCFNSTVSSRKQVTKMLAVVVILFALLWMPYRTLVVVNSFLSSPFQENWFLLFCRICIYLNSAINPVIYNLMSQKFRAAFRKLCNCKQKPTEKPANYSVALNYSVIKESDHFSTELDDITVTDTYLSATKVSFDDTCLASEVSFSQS
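In this calcium-flux screen, cells bearing human TRHR are dye-loaded with fluo-8, baselined for 10 cycles, then exposed to library compounds; positive kinetic calcium responses during the agonist phase mark hits, with TRH as control.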
LDHA inh = inhibitors of human lactate dehydrogenase A; P00338; purified LDHA, NADH/diaphorase-resazurin fluorescence; active compounds read low; activity change, % (values are at about 110 or 230 µM); hit rate 0.15% among 480,000; AID 1347041; in the data active = activity change below about -30%
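Remaining NADH was detected by diaphorase (0.133 mg/mL) converting 37 µM resazurin to fluorescent resorufin, read at 0 and 20 minutes. The preceding 5-minute room-temperature reaction used 2 nM LDHA, 0.2 mM sodium pyruvate and 0.06 mM NADH at pH 7.4.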
D1 antagonist = human D1 dopamine receptor antagonism; P21728; HEK293 TREx D1 cells, calcium flux, dopamine EC80; active compounds read low; activity change, negative = inhibition, % at 10 µM; hit rate 3.2% among 360,000; in the data active = activity change below about -30%
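Calcium flux readout: force-coupled, inducible Hek293 Trex D1 line, cells induced overnight at 30 C with tetracycline, dye-loaded 30–90 min at RT. Antagonism scored against EC80 dopamine challenge given 180 s after compound.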
TRHR enhancer = TRH receptor (human) allosteric enhancement; TRHR cells, fluo-8 calcium fluorescence, EC20 TRH enhancement; enhancement, % at 2 µM; hit rate 0.66% among 360,000; AID 493056; in the data active = enhancement above about 30%
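Enhancer read-out: after compound pinning and an initial kinetic agonist-mode read, an EC20 of TRH (10 nM final) was injected and fluo-8 calcium signal (Ex 480/Em 530) followed at 1 s/cycle for 100 cycles in TRHR-expressing cells.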
D1 potentiator = enhances dopamine response at the human D1 receptor; P21728; HEK293 TREx D1 cells, calcium flux, dopamine EC20 potentiation; potentiation, % at 10 µM; hit rate 0.036% among 360,000; in the data active = potentiation above about 30%
D1 ag = human D1 receptor agonism | HEK293 T-REx D1 cells, calcium flux, agonist mode | activation, % at 2 µM | P21728 | hit rate 1% among 360,000
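Tetracycline-induced HEK293 TREx D1 cells, force-coupled to calcium signalling, were dye-loaded with a no-wash calcium kit. Compound was pin-added after a 10 s baseline. Fluorescence was read kinetically at 1 cycle/s for 180 s, with calcium rises flagged as agonism.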
Of the large screens only hits and unclear results are named; the others gave an inactive call; ! = not active in a repeat. Rule as the data show it, unless noted: active = activation above about 30%; inactive = the rest.

Cc1cc(/C=C(\C#N)C(=O)NCc2cccs2)c(C)n1-c1ccc([N+](=O)[O-])cc1	D1 antagonist -56
CC(=O)c1ccc(C(=O)N2CCc3c([nH]c4ccccc34)C2c2ccccn2)s1 (stereo not given)	D1 antagonist -30.9
COc1ccc(CNc2cccc(C)n2)c(O)c1	none
CCOc1ccc(CCNC(=O)COC(=O)c2ccc(C)s2)cc1OCC	none
Cc1c(C(=O)NCc2ccc(F)cc2)sc2nc(-c3ccc(F)cc3)cn12	D1 antagonist -50
COc1ccc(C(=O)NC(=S)N(C)Cc2ccccc2)cc1Br	none
Cc1ccc(NC(=O)CSc2nc3c([nH]c4ccccc43)c(=O)n2C)cc1	D1 antagonist -33
CC(C)c1ccc(OCC(=O)Nc2ccc(S(=O)(=O)Nc3ccccn3)cc2)cc1	none
CC(C)(C)OC(=O)N1CCC(c2c(C(=O)Nc3ccc4c(c3)OCCO4)cnn2-c2ccc(F)cc2F)CC1	D1 antagonist -35
Nc1sc(-c2ccccc2)n[n+]1Cc1cccc2cccnc12	D1 antagonist -43
O=C(COc1cccc2ccccc12)N/N=C/c1ccccc1OCc1ccc(C(=O)O)cc1	D1 ag 36
Cc1ccc2c(C=O)c[nH]c2c1	none (no result: TRHR ag, D1 antagonist, TRHR enhancer, D1 potentiator, D1 ag)
Cc1ccc(C)c(NC(=O)c2nnn(Cc3ccc(F)cc3Cl)c2N)c1	D1 antagonist -31.9, D1 ag 78.6
CCCCCCn1c(N2CCN(CC(=O)OC)CC2)nc2c1c(=O)[nH]c(=O)n2C	none (no result: TRHR ag, D1 antagonist, TRHR enhancer, D1 potentiator, D1 ag)
CC(OC(=O)c1cc[n+]([O-])cc1)C(=O)Nc1cccc2ccccc12 (stereo not given)	none (no result: TRHR ag, D1 antagonist, TRHR enhancer, D1 potentiator, D1 ag)
CC(C)NC(=O)CSc1nnc(NC2CC2)s1	none (no result: TRHR ag, D1 antagonist, TRHR enhancer, D1 potentiator, D1 ag)
N#CCCNC(=O)COC(=O)/C=C/c1cccc2cccnc12	none (no result: TRHR ag, D1 antagonist, TRHR enhancer, D1 potentiator, D1 ag)
CC1CCC(c2nnc(-c3ccc(Br)cc3)o2)CC1 (stereo not given)	none (no result: TRHR ag, D1 antagonist, TRHR enhancer, D1 potentiator, D1 ag)
CCc1ccccc1-n1c(C)c(C)n2c3c(=O)[nH]c(=O)n(C)c3nc12	none (no result: TRHR ag, D1 antagonist, TRHR enhancer, D1 potentiator, D1 ag)
O=C(O)c1ccc(Cl)c(NCc2cccs2)c1	TRHR enhancer 32
COc1ccc(N2CCN(CCNC(=O)Nc3ccc(Cl)cc3)CC2)cc1	D1 ag 38
N#Cc1cc(N)ccc1Sc1ccc(Cl)cc1	D1 antagonist -32
CC(C)Cc1nnc(NC(=O)Cc2ccc([N+](=O)[O-])cc2)s1	D1 ag 31
Cc1ccc(CSc2nc(N)cc(N)n2)cc1	none
CCOC(=O)C1=C(COC(=O)c2ccc(OC)c(OC)c2OC)NC(=O)NC1C (stereo not given)	D1 antagonist -44
COc1ccc(N=C2NC(=O)C(CO)(CO)S2)cc1	D1 antagonist -51
Cc1cc(OCCCn2c(CCNC(=O)C3CCCCC3)nc3ccccc32)ccc1Cl	D1 ag 44
CCc1nnc(NS(=O)(=O)c2ccc(NC(=S)NC(=O)/C=C/c3ccc(OC)cc3)cc2)s1	D1 antagonist -30
OCCCC1CCCN1 (stereo not given)	none (no result: TRHR ag, D1 antagonist, TRHR enhancer, D1 potentiator, D1 ag)
Cc1cccc(Nc2nc(C(=O)N(C)C3CCCCC3)cs2)c1	none (no result: TRHR ag, D1 antagonist, TRHR enhancer, D1 potentiator, D1 ag)
CC(C)(C)c1cc(CCC(=O)NC2CC2)cc(C(C)(C)C)c1O	none (no result: TRHR ag, D1 antagonist, TRHR enhancer, D1 potentiator, D1 ag)
CCCn1c(NC(=O)c2cccc(C)c2C)nc2ccccc21	D1 antagonist -49
Cc1cc(OCC(=O)OCC(=O)N2CCc3ccccc32)ccc1Cl	none
COc1ccc(CN(C)CC(O)COc2ccccc2C(C)C)cc1OC (stereo not given)	none (no result: TRHR ag, D1 antagonist, TRHR enhancer, D1 potentiator, D1 ag)
NC(=S)N/N=C/c1coc2c(ccc3ccccc32)c1=O	none
CCOc1ccc2nc(SCC(=O)Nc3nonc3C)[nH]c2c1	D1 antagonist -35
CCN(CC)CCNC(=O)/C(=N\O)c1ccccn1	none
O=C(NC1CCCCC1)C1CCN(S(=O)(=O)c2cccc3cccnc23)CC1	D1 antagonist -65
Cc1nc(C)c(CCC(=O)Nc2cc(Cl)ccc2F)c(=O)[nH]1	none (no result: TRHR ag, D1 antagonist, TRHR enhancer, D1 potentiator, D1 ag)
Cc1ccc(C(C)C)c(OCC(O)CN2CCN(c3ccccc3F)CC2)c1 (stereo not given)	D1 antagonist -34
O=[N+]([O-])c1ccc(N2CCN(Cc3ccc([N+](=O)[O-])o3)CC2)cc1	D1 antagonist -33
COc1ccc(CN2C(=O)CC(Cc3cc(C)cc(C)c3)C2=O)cc1OC (stereo not given)	D1 antagonist -43
COc1ccc(C(=O)Nc2ccc(NC(=O)CSc3nnc(-c4ccncc4)n3C)cc2)cc1	none
Cc1ccccc1C(=O)Nc1ccc(C(=O)N/N=C/c2ccc(O)cc2)cc1	none
C=CCc1ccccc1OCC(O)CN1CCN(c2ccccc2OC)CC1 (stereo not given)	D1 antagonist -43
CCOc1cc(CNCCc2ccccc2)ccc1OCC(=O)NC(C)(C)C	D1 ag 122
CCN(CC)c1ccc2nc3c(=O)n(C)c(=O)n(C)c3nc2c1	TRHR ag 68.0, D1 ag 144.5
COc1ccc(CC(=O)NC(c2cccs2)C2CCCC2)cc1 (stereo not given)	none (no result: TRHR ag, D1 antagonist, TRHR enhancer, D1 potentiator, D1 ag)
COc1ccc(C(=O)NCCOc2cccc(Oc3ccccc3)c2)cc1OC	D1 antagonist -44
Cc1ccccc1C(=O)NNC(=S)NC(=O)c1ccc(Cl)cc1Cl	TRHR ag 45, D1 antagonist -52, D1 ag 158
CC(=O)N1CCN(C(=O)c2cccc(S(=O)(=O)N3CCN(c4ccc(F)cc4)CC3)c2)CC1	D1 ag 53
CCCn1c(NC(=O)C2CCN(C(=O)c3ccccc3C)CC2)nc2ccccc21	none
O=C(/C=C/c1ccc(Cl)cc1Cl)Nc1ccc(CN2CCOCC2)cc1	D1 antagonist -38
O=c1c(/C=C(\O)c2ccccc2)nc2ccccc2n1-c1ccccc1	TRHR ag 47, D1 ag 169
O=c1cc(O)c2c(=O)[nH]c(=O)n(-c3ccccc3)c2[nH]1	TRHR enhancer 33
CCC1=Nc2cc(C(=O)NCCCN3CCOCC3)ccc2Sc2ccccc21	none
COc1ccccc1CNC(=O)c1cc(S(=O)(=O)N2CCCC(C)C2)cn1C (stereo not given)	TRHR enhancer 38
COc1ccccc1-c1nnc(C2CCN(S(=O)(=O)c3ccc([N+](=O)[O-])cc3)CC2)o1	D1 ag 37
O=C(CCNC(=O)c1ccc([N+](=O)[O-])cc1)Oc1ccc(F)c(F)c1	none (no result: TRHR ag, D1 antagonist, TRHR enhancer, D1 potentiator, D1 ag)
O=C(NCc1ccc(F)cc1)c1cccc2c1C(=O)c1ccc(N3CCC(N4CCCCC4)CC3)cc1S2(=O)=O	none (no result: TRHR ag, D1 antagonist, TRHR enhancer, D1 potentiator, D1 ag)
Cc1cccc(NC(=O)C(C#N)C(=O)c2ccccc2Cl)c1 (stereo not given)	none (no result: TRHR ag, D1 antagonist, TRHR enhancer, D1 potentiator, D1 ag)
CCOC(=O)c1ccc(-n2nc(C)cc2C)cc1	none
S=C(NCCc1ccccc1)NC1CC2CCC(C1)N2Cc1ccccc1 (stereo not given)	D1 antagonist -66, D1 ag 39
CC(Oc1ccc(C(=O)c2ccc(F)cc2)cc1)C(=O)N1CCc2ccccc21 (stereo not given)	none (no result: TRHR ag, D1 antagonist, TRHR enhancer, D1 potentiator, D1 ag)
CCCn1nc(C)cc1-c1nn2c(-c3cccc(F)c3)nnc2s1	none (no result: TRHR ag, D1 antagonist, TRHR enhancer, D1 potentiator, D1 ag)
O=C(c1cn(-c2ccccc2)nc1-c1cccnc1)N1CCN(c2ccc(O)cc2)CC1	none (no result: TRHR ag, D1 antagonist, TRHR enhancer, D1 potentiator, D1 ag)
COc1cc(CNc2nn[nH]n2)ccc1OCc1c(F)cccc1Cl	none (no result: TRHR ag, D1 antagonist, TRHR enhancer, D1 potentiator, D1 ag)
CSCc1ccc(C(=O)N(CC2CCOC2)C2CC2)cc1 (stereo not given)	none (no result: TRHR ag, D1 antagonist, TRHR enhancer, D1 potentiator, D1 ag)
